Reference: ChEMBL document CHEMBL3988442, “University of Dundee, Small-Polar-MMV Screening Library” (2021)

Experiments:
[1] = target: T1, Aspartate--tRNA(Asp/Asn) ligase (Mycobacterium tuberculosis (strain ATCC 25618 / H37Rv)) (UniProt P9WFW3); experiment: Assay for Asp RNA synthetase-1 from Mycobacterium tuberculosis; type: functional; design: scale not given: direction of the effect not stated beside the values; settings: 30 µM; also: in the data most compounds retested in dose-response had high values
T1 sequence (whole entry): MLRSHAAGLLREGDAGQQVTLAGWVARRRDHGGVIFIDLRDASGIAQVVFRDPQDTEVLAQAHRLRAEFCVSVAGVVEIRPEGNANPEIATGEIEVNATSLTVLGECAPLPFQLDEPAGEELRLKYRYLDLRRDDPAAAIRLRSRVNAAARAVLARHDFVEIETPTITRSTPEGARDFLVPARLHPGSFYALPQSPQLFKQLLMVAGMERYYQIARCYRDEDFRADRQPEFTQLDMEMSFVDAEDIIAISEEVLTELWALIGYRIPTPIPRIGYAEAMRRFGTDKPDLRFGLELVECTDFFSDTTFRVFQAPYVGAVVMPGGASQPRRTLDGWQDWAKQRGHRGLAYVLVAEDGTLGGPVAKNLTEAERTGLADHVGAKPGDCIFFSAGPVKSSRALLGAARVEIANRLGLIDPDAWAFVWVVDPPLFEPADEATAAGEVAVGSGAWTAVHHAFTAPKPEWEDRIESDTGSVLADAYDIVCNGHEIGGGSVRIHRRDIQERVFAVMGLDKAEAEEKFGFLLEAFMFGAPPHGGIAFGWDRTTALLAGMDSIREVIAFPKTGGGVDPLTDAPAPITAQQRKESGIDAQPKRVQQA

[2] = target: Shiga toxin 2 (Escherichia coli O157:H7) (UniProt P09385+P09386); experiment: E. coli 0.157:H7 Shiga Toxin SOP - stx2 screening assay; type: functional; design: scale not given: direction of the effect not stated beside the values; settings: 30 µM

Compound: c1ccc(-c2nnn3c2COC(CNCC2CCOCC2)C3)cc1 (stereo not given)
- Percent Effect [1]: 2.63%
- Percent Effect [2]: -21.1%

Compound: CC1CN(C(=O)NCCCn2cncn2)CCO1 (stereo not given)
- Percent Effect [1]: -7.24%
- Percent Effect [2]: 31.5%

Compound: Cc1nc(CN2CCCC(N(C)CCc3cccs3)C2)no1 (stereo not given)
- Percent Effect [1]: -3.43%
- Percent Effect [2]: 25.8%

Compound: O=C(Cc1cccs1)NC1CCN(c2cccc(F)c2)CC1
- Percent Effect [1]: 2.33%
- Percent Effect [2]: -14.1%

Compound: CCn1cc(CN2CCCC(c3[nH]ncc3S(C)(=O)=O)C2)cn1 (stereo not given)
- Percent Effect [1]: -1.6%
- Percent Effect [2]: -18.8%

Compound: CN(C)C(=O)N1CCN(Cc2ccccc2)[C@@H]2CS(=O)(=O)C[C@@H]21
- Percent Effect [1]: 0.569%
- Percent Effect [2]: -3.78%

Compound: CCn1ccnc1-c1nc2cc(S(=O)(=O)N3CCCC3)ccc2n1C
- Percent Effect [1]: -4.2%
- Percent Effect [2]: -15.7%

Compound: c1cnnc(N2CCCC2CNCc2cnc(N3CCCC3)nc2)c1 (stereo not given)
- Percent Effect [1]: 0.626%
- Percent Effect [2]: -6.77%

Compound: O=C(Cc1ccc2c(c1)OCO2)N1CCCN(c2ccccc2)CC1
- Percent Effect [1]: 3.17%
- Percent Effect [2]: 3.72%

Compound: O=C(CCc1nccs1)N1CCCC(N2CCNC2=O)C1 (stereo not given)
- Percent Effect [1]: 6.01%
- Percent Effect [2]: -8.24%

Compound: CC(C)n1cc(CN2CCCN(C(=O)c3ccc[nH]3)CC2)cn1
- Percent Effect [1]: -3.14%
- Percent Effect [2]: -5.02%

Compound: CC(=O)c1c(F)cccc1N1CCC(Cc2cccnc2)CC1
- Percent Effect [1]: 0.661%
- Percent Effect [2]: -24.5%

Compound: CN(C(=O)C1CCCCC1)[C@@H]1CCC[C@@H](N2CCOCC2)[C@@H]1O
- Percent Effect [1]: 0.61%
- Percent Effect [2]: -11.6%

Compound: Cc1noc(C(C)C)c1C(=O)NS(=O)(=O)c1ccc(Cl)cc1
- Percent Effect [1]: -2.79%
- Percent Effect [2]: 13.7%

Compound: N#Cc1ccc(C(=O)N2CCn3c(Cn4cccn4)cnc3C2)cc1
- Percent Effect [1]: 1.54%
- Percent Effect [2]: 0.128%

Compound: CCc1nc(C2CCCN(C(=O)c3ccc(OC(C)C)nc3)C2)no1 (stereo not given)
- Percent Effect [1]: -1.24%
- Percent Effect [2]: 17.3%

Compound: Cc1ccc(C(=O)N2CCC3(CC2)COC(COc2ccccn2)C3)o1 (stereo not given)
- Percent Effect [1]: 4.9%
- Percent Effect [2]: 5.7%

Compound: NC(=O)CN1CCCN(C(=O)c2ccn(-c3ccccc3)n2)CC1
- Percent Effect [1]: -2.4%
- Percent Effect [2]: 6%

Compound: COc1ccccc1OC1CCN(Cc2cnc(N(C)C)nc2)CC1
- Percent Effect [1]: -2.72%
- Percent Effect [2]: 17.9%

Compound: CCc1nc(CN(C)C2CCN(Cc3cnc(C)cn3)C2)no1 (stereo not given)
- Percent Effect [1]: 1.14%
- Percent Effect [2]: -48.2%
